Assay outcomes (PubChem BioAssay)
ELG1 genotoxic: inducers of genotoxicity in HEK293T ELG1-luciferase cells; AID 504466; Potency, µM (highest dose often 46 µM), without a hit: at the highest dose activity change, positive = activation, usual class: activators; 330,000 tested, 1.3% active; HEK293T ELG1-luciferase reporter, luminescence, 16 h; further: % of control where 0% means no effect; nearly all actives have a fitted effect of over 60% in size
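Genotoxic stress is detected as increased luminescence from luciferase-tagged ELG1 in HEK293T cells, measured with ONE-Glo after a 16 hr treatment at 37 °C.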
SMN2 splice up: enhancers of SMN2 splice variant expression; HEK293 SMN2-luciferase splicing reporter, luminescence, 30-36 h; Potency, µM (highest dose often 46.1 µM), inactives show at the top dose activity change, positive = activation, usual class: activators; 210,000 tested, 2.8% active; further: % of control where 0% means no effect; nearly all actives have a fitted effect of over 55% in size
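HEK293 cells carry an SMN2 […]–luciferase reporter in which exon 7 inclusion puts luciferase in frame. Cells were plated 10-12 h before compound addition, then incubated 30-36 h at 37C. ONE-Glo luminescence was read; sodium butyrate at 4.5 mM final served as control.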
FLuc counter: counter-screen for miR-21 project: firefly luciferase inhibitors or activators. purified FLuc, Km substrates, luminescence inhibition. Potency, µM (highest dose often 57.5 µM), without a hit: at the top dose activity change, negative = inhibition, usual class: inhibitors. 360,000 tested, 6.9% active;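 further: plate controls were vehicle for no effect and reference inhibitor for full effect; nearly all actives have a fitted effect of over 55% in size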
Target sequence (P08659 whole entry, looked up): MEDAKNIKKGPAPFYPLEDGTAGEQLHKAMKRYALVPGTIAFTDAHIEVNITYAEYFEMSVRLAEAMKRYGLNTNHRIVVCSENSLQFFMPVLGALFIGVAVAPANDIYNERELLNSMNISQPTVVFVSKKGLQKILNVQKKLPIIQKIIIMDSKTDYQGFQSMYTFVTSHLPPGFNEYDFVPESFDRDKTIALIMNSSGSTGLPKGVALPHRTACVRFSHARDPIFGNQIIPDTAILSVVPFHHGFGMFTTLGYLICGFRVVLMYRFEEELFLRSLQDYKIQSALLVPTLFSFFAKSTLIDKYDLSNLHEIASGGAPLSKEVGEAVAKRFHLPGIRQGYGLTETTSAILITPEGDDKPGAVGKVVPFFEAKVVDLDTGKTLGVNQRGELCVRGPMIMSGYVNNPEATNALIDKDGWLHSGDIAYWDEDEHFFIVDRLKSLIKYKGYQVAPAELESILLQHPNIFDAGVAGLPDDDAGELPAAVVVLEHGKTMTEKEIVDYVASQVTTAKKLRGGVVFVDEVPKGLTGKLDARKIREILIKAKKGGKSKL
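Purified P. pyralis luciferase (10nM final) with 10uM D-luciferin and 10uM ATP (Km levels) in 50mM Tris acetate pH 7.5, 10mM Mg acetate, 0.01% Tween-20, 0.05% BSA; qHTS 6-point titration, ~60 µM downward; luminescence read.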
p53 reactivation: restores transcriptional activity of mutant p53 | H1299 p53-A138V BP100-luciferase reporter, luminescence, 24 h | Potency, µM (series often up to 92.2 µM), for the others: top-dose activity change, positive = activation, usual class: activators | 320,000 tested, 0.063% active; further: % of control where 0% means no effect; nearly all actives have a fitted effect of over 45% in size
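H1299 (p53-null), stable ts p53-A138V + BP100-Luc; 1000 cells/well, Opti-MEM/10% FBS; cpd 4 pt, 1:5; 24 h, 37 deg C, 5% CO2; detection reagent 10 min RT; luminescence.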
NPC1 prom act: NPC1 promoter activation; Huh7 NPC1 promoter luciferase reporter, 24 h; Potency, µM (doses to about 9.22 µM), for inactives: at the highest dose activation, hits mostly activators; 320,000 tested, 2.4% active; further: % of control where 0% means no effect; nearly all actives have a fitted effect of over 60% in size
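Luminescence read-out of NPC1 promoter-driven luciferase in stably transfected Huh7 cells; compounds delivered in DMSO and left 24 h at 37C, 5% CO2, qHTS titration format.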
Rab9 prom act: activators of Rab9 promoter; Potency, µM (top dose mostly 9.22 µM), for inactives: at the highest dose activation, negative = inhibition, actives largely listed as activators; Huh7 Rab9 promoter-luciferase reporter, luminescence, 24 h; 320,000 tested, 2.8% active; AID 485297; further: % of control where 0% means no effect; nearly all actives have a fitted effect of over 60% in size
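Luminescence read-out: Huh7 cells stably expressing Rab9-luciferase, treated 24 h with compound at 37 °C, then lysed with luciferase reagent for 10 min at ambient before reading.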
The depositor's hits bear a star; ? = inconclusive; . = not tested or not shown; [ ] = another dose, or the depositor's remark. Hits are enriched below; roughly 7.4% of the tested compounds scored in any of these assays. The call rests on the fitted dose curve; in most records, active means well fitted curve in the direction sought with a large enough effect; inconclusive means small, poorly fitted or top-dose-only effect, or another doubt; inactive means no such curve, though single readings can be large; an effect the other way counts as inactive or inconclusive. Potency means the concentration at half of the fitted maximal effect.

SMILES | ELG1 genotoxic | SMN2 splice up | FLuc counter | p53 reactivation | NPC1 prom act | Rab9 prom act
CCCCOc1cccc(C(=O)N(Cc2ccc(Br)o2)C2CCS(=O)(=O)C2)c1 (centres undefined) | . | . | -4% | . | . | .
Cc1ccc2nc(-c3ccc(N4C(=O)CC(N5CCC(C(N)=O)CC5)C4=O)cc3)sc2c1 (centres undefined) | ? | 11% | 2.7µM* | ? | 5% | 1%
O=C(O)c1ccccc1-c1ccc(/C=C2\SC(=O)N(c3ccccc3)C2=O)o1 | ? | . | 13µM* | 29% | 2.5µM* | 2µM*
COc1ccc(S(=O)(=O)NCCc2csc(-c3ccc(F)cc3)n2)cc1F | . | . | -1% | . | . | .
CN(C)c1cccc(-c2csc(N3CCC(C(N)=O)CC3)n2)c1 | 9% | . | . | 20% | . | .
Cc1noc(C)c1C(=O)N1CCC[C@@]2(CCN(C(=O)Nc3ccccc3)C2)C1 | . | -13% | . | . | . | .
Cc1ccc(NC(=O)Nc2nnc(-c3ccccc3F)s2)cc1 | 9% | . | -12% | 15% | ? | ?
O=C(O)c1ccc(N=Nc2c(-c3ccccc3)[nH]oc2=O)cc1 | 17% | . | 11µM* | ? | ? | ?
Cc1c(-c2ncn[nH]2)sc(C#N)c1-c1ccccc1 | 2% | -18% | 19µM* | 7% | 8% | -3%
N/C(=N\OC(=O)c1ccc(Cl)c(Cl)c1)c1cccc(CSc2ccccn2)c1 | ? | . | 8.5µM* | 17% | ? | ?
CC(C)N(CCC(=O)c1ccc2ccccc2c1)Cc1ccccc1 | -5% | 6% | -18% | -19% | -34%[46.1 µM] | -41%[46.1 µM]
COc1ccc(/C(C)=N/NC(=O)c2cc(-c3cccnc3)nc3ccccc23)cc1 | 19% | 15% | 0% | 4% | -2% | -2%
Cc1oncc1C(=O)Nc1ccc(C(F)(F)F)cc1 | ? | 11µM* | ? | ? | ? | 1.4µM*
COC(=O)C1CCN(S(=O)(=O)c2cc3c4c(c2)CC(=O)N4CCC3)CC1 | . | . | -6% | . | . | .
Cc1nnc2n(c1=O)N=C(c1ccc(Cl)cc1)CS2 | 29% | 2µM* | 2% | ? | 1µM* | 0.5µM*
Cc1cccc(C(=O)Nc2ccc(N3CCN(S(C)(=O)=O)CC3)cc2)c1 | 14% | ? | ? | -1% | 4.5µM* | 4µM*
COc1ccc2nc(-n3c(C)ccc3C)sc2c1 | 14% | 2% | -2%[2.3 µM] | ? | 6% | 2%
O=C(CCN1CCCCC1)N1CCc2c([nH]c3ccccc23)[C@H]1c1cccnc1 | . | -2%[9.22 µM] | . | . | . | .
COc1cc(/C=N/N2C(=O)CSC2=S)cc(Br)c1O | 1% | 11% | ? | 1% | 2% | 13%
O=C(Nc1ccc(N2CCCC2)cc1)c1ccc(Br)cc1 | 10% | . | ? | -5% | 18% | 24%
Nc1c(-c2ccccc2)cnn1-c1ccc(C(=O)O)cc1 | ? | 3.2µM* | 1.7µM* | -4% | ? | 0.32µM*
COc1ccccc1N1CCN(c2ncnc3c2cnn3-c2cccc(Cl)c2)CC1 | . | . | -2% | . | . | .
O=C(c1csnn1)N1CCC2(CCN(Cc3ccccc3)CC2)CC1 | . | 2% | . | . | . | .
c1ccc(C2=Nn3c(nnc3-c3cc(-c4ccccc4)n[nH]3)SC2)cc1 | ? | ? | . | 2% | 8% | 4%
COCCn1c(COc2ccc(C)cc2)nc2ccccc21 | 11% | 7% | 9.5µM* | 8% | ? | ?
O=C(CSc1ncnc2ccccc12)c1ccco1 | ? | . | 3µM* | 28% | 3.2µM* | 3.2µM*
CCC(=O)NCCc1nc2cc(NC(=O)c3cccc(Br)c3)ccc2n1C | . | . | 21µM* | . | . | .
CC(=O)Nc1cccc(C(=O)/C=C/c2ccco2)c1 | 7% | 2% | 19µM* | ? | ? | 21%
